Experimental findings from PubChem BioAssay (NCATS) are described below.

Records with an inconclusive call do not appear. A call without a number means that no potency is given here. Active and inactive are the calls of the source. Calls come from the whole dose curve; as a rule, active = well fitted inhibition curve with a large enough effect; inconclusive = small, poorly fitted or top-dose-only effect; inactive = no such curve, though single readings can be large or run the other way.
Potency is the fitted concentration of half-maximal effect.

In this assay the target is Calcium and integrin-binding protein 1 (Homo sapiens) (UniProt Q99828). In words: Confirmatory qHTS for Identification of Calcium Integrin Binding Protein 1 (CIB1) Competitor (AID 1508617). Note: nearly all actives have a fitted effect of over 65% in size. Conditions: CIB1 binding competition assay, biochemical qHTS; series mostly up to 114 µM. An outline of the steps: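 Confirmatory qHTS measures displacement of a FITC-alphaIIb peptide (100 nM) from CIB1-GST (1 uM) by fluorescence polarization. Calcium-containing HEPES buffer, pH 7.4; two 15 min room-temperature incubations.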
Calcium and integrin-binding protein 1 (Homo sapiens), sequence (Q99828 whole entry, looked up): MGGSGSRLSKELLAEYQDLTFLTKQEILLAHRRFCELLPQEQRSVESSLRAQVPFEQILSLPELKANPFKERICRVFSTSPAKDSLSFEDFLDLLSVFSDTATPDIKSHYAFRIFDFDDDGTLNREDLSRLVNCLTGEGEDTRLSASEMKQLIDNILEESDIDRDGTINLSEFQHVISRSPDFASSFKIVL
Background: Quantitative high-throughput screening tests each substance at several concentrations.
Take `NC(=O)c1ccc(O)c2ncccc12`: the Potency entry was “inactive”.

For `CC(C)c1nc(Nc2nc3ccccc3o2)nc2c1CCCC2`, the Potency entry is “inactive”.

As to `CC(C)(C)OC(=O)CC(=O)NNC(=O)c1nc2ccccc2[nH]1`, the Potency entry was “inactive”.

As for `O=C(O)c1ccc(O)c2ncc(N3CCC(N4CCOCC4)C3)cc12` (centres undefined), the Potency result was “inactive”.

On to `CC1CCC2(C1)N=C(Nc1nc3ccccc3o1)NC1=C2C(=O)CCC1` (centres undefined), for which the Potency entry was “inactive”.

In the case of `O=C(c1ccc(-c2cc(O)c3ncccc3c2)cc1)N1CCNCC1`, the Potency entry is “inactive”.

As for `O=C1CCCC2=C1C1(CCOCC1)N=C(Nc1nc3ccccc3o1)N2`, the Potency result was “inactive”.

As for `Oc1cccc2cc(N3CCCC3)cnc12`, the Potency result is “inactive”.

`Cc1cc(NS(=O)(=O)c2ccc(NC(=O)Cc3ccc(F)c(Cl)c3)cc2)no1`: the Potency result is “inactive”.

Regarding `Cc1cnc(-c2ccccc2C(C)C)nc1NCc1ccc(-c2ccc(F)nc2)cc1`, the Potency is 112 µM (active).

Regarding `Oc1cccc2cc(C3CC3)cnc12`, the Potency entry was “inactive”.

As to `O=C1CCCC2=C1C(c1ccn[nH]1)N=C(Nc1nc3ccccc3o1)N2` (centres undefined), the Potency entry is “inactive”.

`CCOC(=O)c1[nH]c2c(c1C)C(=S)CC(c1ccco1)C2` (centres undefined): the Potency was 39.8 µM (active).

Regarding `CCc1ccc(NC(=O)C(=O)NNC(=O)c2cccs2)cc1`, the Potency entry was “inactive”.

In the case of `Fc1ccc(NC(=S)Nc2nnc(-c3ccncc3)s2)cc1C(F)(F)F`, the Potency result was “inactive”.

`O=C(NC(c1ccco1)c1cc(Cl)c2cccnc2c1O)c1cccs1` (centres undefined): the Potency entry was “inactive”.

As for `NC(=O)c1cccc(-c2cnc3c(O)ccc(C(=O)O)c3c2)c1`, the Potency result is “inactive”.

As to `O=[S+]([O-])(Nc1nccs1)c1ccc(NCc2cc(Cl)cc(Br)c2O)cc1`, the Potency result is “inactive”.

Regarding `CCOc1ccc(CCNC(C)=O)cc1OCC`, the Potency entry is “inactive”.

In the case of `CC1(C)N=C(Nc2nc3ccccc3o2)NC2=C1C(=O)CCC2`, the Potency result was “inactive”.

For `C/C(=C\c1ccc2c(c1)OCO2)C1Nc2cccc3cccc(c23)N1`, the Potency entry was “inactive”.

For the compound `Cc1ccsc1C1N=C(Nc2nc3ccccc3o2)NC2=C1C(=O)CCC2` (centres undefined), the Potency result was “inactive”.

With `COC(=O)c1ccc(O)c2ncc(-c3ccc(C(=O)N4CCNCC4)cc3)cc12`, the Potency entry was “inactive”.

On to `COc1ccc2c(=O)n3nc(Nc4cccc(N5CCN(C)CC5)c4)sc3nc2c1`, for which the Potency entry was “inactive”.

For the compound `Cc1ccccc1NC(=O)CN1C(=O)N/C(=C\c2cn(-c3cccc(C(=O)O)c3)cn2)C1=O`, the Potency entry is “inactive”.

For the compound `CCOc1ccc(CCNC(=O)c2ccc(N3N=C(C)CC3=O)cc2)cc1OCC`, the Potency entry is “inactive”.

With `O=C(NNC(=O)c1nc2ccccc2[nH]1)OCc1ccccc1`, the Potency entry was “inactive”.

As to `O=C1CCCC2=C1C(c1ncccc1C(F)(F)F)N=C(Nc1nc3ccccc3o1)N2` (centres undefined), the Potency result is “inactive”.

Turning to `O=C(NCCCN1CCNCC1)c1cccc(-c2cc(O)c3ncccc3c2)c1`, the Potency result was “inactive”.

Take `CSc1cc2c(s1)c1cnn(Cc3cccc(N)c3)c(=O)c1n2C`: the Potency is 39.8 µM (active).

In the case of `COC(=O)c1ccc(O)c2ncc(-c3ccc(C(=O)NCCCN(C)C)cc3)cc12`, the Potency result was “inactive”.

For `O=C1CCCC2=C1C1(CCCOC1)N=C(Nc1nc3ccccc3o1)N2` (centres undefined), the Potency entry is “inactive”.

On to `CC(O)c1ccc(-c2ccc3ncnc(N4CCOCC4)c3c2)o1` (centres undefined), for which the Potency result is “inactive”.

Regarding `Cc1ccc(OCCn2c(CCNC(=O)c3ccsc3)nc3ccccc32)cc1`, the Potency entry was “inactive”.

Regarding `C=CCNc1oc(-c2ccc(Cl)cc2)nc1C#N`, the Potency was 44.7 µM (active).

As to `Cc1ccc(C(=O)NC(c2ccco2)c2cc(Cl)c3cccnc3c2O)cc1` (centres undefined), the Potency result is “inactive”.

For `NC(=O)C1CCN(c2nc(-c3ccccc3N)cs2)CC1`, the Potency entry was “inactive”.

Consider `CN(C)c1cnc2c(O)cccc2c1`, for which the Potency entry was “inactive”.

`CS(=O)(=O)c1ccc(C(=O)OCC(=O)N2CCC(Cc3ccccc3)CC2)cc1[N+](=O)[O-]`: the Potency result was “inactive”.
